This is a sample that favours compounds with a hit; in the whole collection about 7.4% have one here.
Rab9 promoter act: activators of Rab9 promoter | Potency, µM (titrated, usually from 9.22 µM), inactives show at the highest dose activation, negative = inhibition, hits mostly activators | hit rate 2.8% among 320,000 | Huh7 Rab9 promoter-luciferase reporter, luminescence, 24 h; further: % of control where 0% means no effect; nearly all actives have a fitted effect of over 60% in size
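Huh7 cells stably carrying Rab9 promoter–luciferase reporter, plated 1500 cells/well, compound added after 2 h and incubated 24 h at 37 °C; luciferase luminescence then read after 10 min with detection reagent.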
Luc counter: Kinase-Glo luciferase inhibition (counter-screen) | Kinase-Glo luciferase, ATP luminescence, 8 min | hit rate 0.28% among 200,000 | Potency, µM (highest dose often 38.3 µM), inactives show top-dose activity change, negative = inhibition, hits mostly inhibitors | AID 1379 | Q27757; further: on the % scale 0 is the no-effect control and ±100 the full control effect; nearly all actives have a fitted effect of over 60% in size
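Kinase-Glo luciferase light output from ATP and luciferin was measured with 10 uM ATP, within the enzyme's linear range. Buffer: 50 mM imidazole pH 7.2, 50 mM KCl, 7 mM MgCl2, 0.01% Tween 20, 0.05% BSA; luminescence read after 8 min at ambient temperature.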
NPC1 prom act: activators of NPC1 promoter. hit rate 2.4% among 320,000. Huh7 NPC1 promoter luciferase reporter, 24 h. Potency, µM (series often up to 9.22 µM), inactives show at the top dose activation, usual class: activators; further: % of control where 0% means no effect; nearly all actives have a fitted effect of over 60% in size
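Huh7 reporter cells (NPC1 promoter driving luciferase) are dosed with compound for 24 h at 37 °C, 5% CO2; luciferase detection reagent is then added and luminescence measured after 10 min at ambient temperature.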
SMN2 splice up: enhancers of SMN2 splice variant expression | HEK293 SMN2-luciferase splicing reporter, luminescence, 30-36 h | Potency, µM (series often up to 46.1 µM), for inactives: top-dose activity change, positive = activation, most hits filed as activators | hit rate 2.8% among 210,000 | AID 1458; further: % of control where 0% means no effect; nearly all actives have a fitted effect of over 55% in size
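HEK293 cells carry an SMN2 […]–luciferase reporter in which exon 7 inclusion puts luciferase in frame. Cells were plated 10-12 h before compound addition, then incubated 30-36 h at 37C. ONE-Glo luminescence was read; sodium butyrate at 4.5 mM final served as control.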
FLuc modulator: firefly luciferase modulation, counter-screen for miR-21 project; P08659; AID 588342; Potency, µM (top dose mostly 57.5 µM), for the others: at the highest dose activity change, negative = inhibition, usual class: inhibitors; hit rate 6.9% among 360,000; purified FLuc, Km substrates, luminescence inhibition;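 further: plate controls were vehicle for no effect and reference inhibitor for full effect; nearly all actives have a fitted effect of over 55% in size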
Target sequence (P08659 whole entry, looked up): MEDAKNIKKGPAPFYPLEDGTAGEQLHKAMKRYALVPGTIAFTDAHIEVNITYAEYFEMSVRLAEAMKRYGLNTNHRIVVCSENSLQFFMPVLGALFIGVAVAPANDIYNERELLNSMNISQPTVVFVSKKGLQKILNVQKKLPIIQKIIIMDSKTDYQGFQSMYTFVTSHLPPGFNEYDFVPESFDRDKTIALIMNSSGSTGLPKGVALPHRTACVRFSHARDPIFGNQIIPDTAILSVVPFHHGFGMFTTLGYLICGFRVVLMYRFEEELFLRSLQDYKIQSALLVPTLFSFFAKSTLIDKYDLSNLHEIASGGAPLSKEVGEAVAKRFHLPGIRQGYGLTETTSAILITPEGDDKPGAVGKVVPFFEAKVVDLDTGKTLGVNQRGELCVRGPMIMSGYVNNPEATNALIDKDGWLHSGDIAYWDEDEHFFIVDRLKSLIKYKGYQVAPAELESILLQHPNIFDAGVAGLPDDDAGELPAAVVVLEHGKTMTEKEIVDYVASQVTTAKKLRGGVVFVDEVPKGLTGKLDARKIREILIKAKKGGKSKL
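Biochemical qHTS of compounds, final roughly 60 µM downward over six points, against 10 nM purified firefly luciferase using Km concentrations of substrates (10 uM D-luciferin, 10 uM ATP) in Tris acetate pH 7.5 buffer; luminescence output.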
ELG1 genotoxic: inducers of genotoxicity in HEK293T ELG1-luciferase cells | hit rate 1.3% among 330,000 | Potency, µM (top dose mostly 46 µM), without a hit: at the highest dose activity change, positive = activation, usual class: activators | HEK293T ELG1-luciferase reporter, luminescence, 16 h | AID 504466; further: % of control where 0% means no effect; nearly all actives have a fitted effect of over 60% in size
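Genotoxicity was scored as increased ELG1-luciferase reporter signal, measured by ONE-Glo luminescence (30 min, room temperature). Compound or vehicle exposure of the HEK293T reporter cells lasted 16 hr at 37°C.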
Starred values were filed as active, the others as inactive; [ ] = dose if it differs, or a comment. The call rests on the fitted dose curve; in most records, active means well fitted curve in the direction sought with a large enough effect; inconclusive means small, poorly fitted or top-dose-only effect, or another doubt; inactive means no such curve, though single readings can be large; an effect the other way counts as inactive or inconclusive. Potency means the concentration at half of the fitted maximal effect.

For CC(C)c1cc(C(N)=O)c(NC(=O)c2cccc(COc3ccc(Cl)cc3)c2)s1 the results were Rab9 promoter act 2µM*, Luc counter -5%, NPC1 prom act 0.32µM*, SMN2 splice up 1.8µM*, FLuc modulator 1.5µM* and ELG1 genotoxic 0.73µM*.
`CC1CCc2c(C(=O)Nc3ccccn3)csc2C1` (stereo not drawn) gave Rab9 promoter act 3.2µM*, NPC1 prom act 3.5µM*, FLuc modulator 2.1µM* and ELG1 genotoxic inconclusive.
Cc1cccc(N(C)S(=O)(=O)c2nnc(NC(=O)c3cccs3)s2)c1 was read as FLuc modulator 7%.
Screening COc1cccc(C2=CC(c3ccccc3F)n3ncc(C(=O)Nc4ccc(C)cc4)c3N2)c1 (stereo not drawn) returned FLuc modulator -1%.
Screening O=C(N/N=C/c1sc2ccccc2c1O)c1ccccc1 returned Rab9 promoter act -30%, Luc counter -3%, NPC1 prom act -27%, SMN2 splice up -107%, FLuc modulator 17µM* and ELG1 genotoxic inconclusive.
CN(CC(=O)O)CC(=O)O was read as Luc counter -2%[7.66 µM] and SMN2 splice up -18%[9.22 µM].
Screening O=C(Nc1ccc2c(c1)OCCO2)C1CC1c1ccccc1 (stereo not drawn) returned Rab9 promoter act 4µM*, Luc counter -1%, NPC1 prom act inconclusive, SMN2 splice up 11µM*, FLuc modulator 9.5µM* and ELG1 genotoxic inconclusive.
`CS(=O)(=O)c1ccc(Cl)c(NC(=O)COC(=O)CNC(=O)c2sc3ccccc3c2Cl)c1` gave Rab9 promoter act -1%, NPC1 prom act 0%, FLuc modulator 15µM* and ELG1 genotoxic -4%.
For CCOC(=O)c1nnn(C(CC)C(=O)Nc2c(C)cccc2C)c1C(=O)OCC (stereo not drawn) the results were SMN2 splice up -3% and FLuc modulator 4%.
For O=C(/C=C/c1ccco1)Nc1ccccc1C(=O)O the results were Rab9 promoter act 2.8µM*, Luc counter inconclusive, NPC1 prom act 2µM*, SMN2 splice up 13µM*, FLuc modulator 2.7µM* and ELG1 genotoxic 10µM*.
For CCOc1ccc(-c2noc(CCC(=O)O)n2)cc1 the results were Rab9 promoter act -13%, Luc counter -1%, NPC1 prom act -4%, SMN2 splice up 11%, FLuc modulator 12µM* and ELG1 genotoxic 6%.
For CCc1ccc(OC(=O)CSc2nnc(-c3ccc4c(c3)OCO4)o2)cc1 the results were FLuc modulator -1%.
`COc1ccc(CC(=O)Oc2ccc(F)c(F)c2)cc1S(=O)(=O)N1CCOCC1` gave Rab9 promoter act -7%, NPC1 prom act -2%, FLuc modulator -1% and ELG1 genotoxic 0%.
Screening COc1ccc(CCC(=O)NCCc2csc(-c3ccc(C(F)(F)F)cc3)n2)cc1 returned FLuc modulator 3%.
Screening CN(C)c1ccc(N=Nc2ccccc2C(=O)OCC(=O)NCC2CCCCC2)cc1 returned Rab9 promoter act 20%, Luc counter -7%, NPC1 prom act 8%, SMN2 splice up 24%, FLuc modulator 4.8µM* and ELG1 genotoxic -3%.
Screening Cc1cc(C)n(-c2nc(-c3ccc(Cl)cc3)cs2)n1 returned Rab9 promoter act 3.5µM*, Luc counter -4%, NPC1 prom act inconclusive, SMN2 splice up 13%, FLuc modulator 5.4µM* and ELG1 genotoxic inconclusive.
Screening Cc1nn(C(C)C(=O)NC2CCCCCC2)c(=O)c2nn(-c3ccccc3)c(C)c12 (stereo not drawn) returned Rab9 promoter act 12%, NPC1 prom act 2%, FLuc modulator inconclusive and ELG1 genotoxic 0%.
Screening COc1ccc(CCNc2ncnc3c2c(-c2ccccc2)cn3-c2cccc(Cl)c2)cc1OC returned FLuc modulator 0%.
Cn1ccnc1SCc1cn2cc(Br)ccc2n1 was read as Rab9 promoter act 0.56µM*, Luc counter 6%, NPC1 prom act 0.32µM*, SMN2 splice up inconclusive, FLuc modulator 3.8µM* and ELG1 genotoxic inconclusive.
Screening COc1cccc(CNS(=O)(=O)c2ccc3c(c2)oc(=O)n3C)c1 returned Rab9 promoter act 10%, NPC1 prom act -1%, FLuc modulator 1% and ELG1 genotoxic -5%.
`Cc1ccc(NC(=S)NCC(C)C)cc1` gave Rab9 promoter act 14%, Luc counter -1%, NPC1 prom act 11%, SMN2 splice up inconclusive, FLuc modulator 19µM* and ELG1 genotoxic 14%.
For CC(/C=N/NC(=O)c1nnn(-c2nonc2N)c1C(C)C)=C\c1ccccc1 the results were Rab9 promoter act inconclusive, NPC1 prom act inconclusive, FLuc modulator 1.5µM* and ELG1 genotoxic 3%.
For CCn1cc(Br)c(C(=O)Nc2ccc(F)cc2F)n1 the results were Rab9 promoter act inconclusive, NPC1 prom act inconclusive, FLuc modulator inconclusive and ELG1 genotoxic 12%.
`COc1ccc(/C=N/NC(=O)c2ccn[nH]2)cc1CSc1ccccn1` gave Rab9 promoter act inconclusive, NPC1 prom act inconclusive, FLuc modulator 11µM* and ELG1 genotoxic inconclusive.
`c1ccc(-c2csc(-n3cccn3)n2)cc1` gave Rab9 promoter act 23%, Luc counter -4%, NPC1 prom act 19%, SMN2 splice up 1%, FLuc modulator 27µM* and ELG1 genotoxic 2%.
CC(C)CCNC(=O)Cn1nc(N2CCN(c3ccccc3)CC2)ccc1=O was read as FLuc modulator 2%.
Screening COc1ccc(NC(=O)c2ccc3snnc3c2)cc1OC returned SMN2 splice up 6% and FLuc modulator -17%.
Screening COCCCNC(=O)C(C)n1c2ccccc2c2cnn(C)c(=O)c21 (stereo not drawn) returned SMN2 splice up -6% and FLuc modulator 3%.
Cc1nc(CS(=O)(=O)c2ccccn2)sc1C(=O)NNC(=O)c1ccc(Cl)cc1 was read as Rab9 promoter act -3%, NPC1 prom act 1%, FLuc modulator inconclusive and ELG1 genotoxic -2%.
